# PGE2 EP2 inh – human EP2 receptor antagonists, primary screen, TR-FRET cAMP, C6 glioma cells. 260,000 compounds, 0.52% hits. C6 glioma cells expressing human EP2; cells stimulated with saturating PGE2. inhibition, % at 25 µM. AID 1422, 2008;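 active means percent inhibition above 40 after rounding to a whole number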;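 further: rat C6 glioma host cells with rolipram phosphodiesterase inhibitor present; the protocol text gives 20 µM as final concentration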
# EP2 mod – EP2 receptor modulators, cAMP readout, primary screen, cell-based, HTRF cAMP, PGE2 stimulation; Prostaglandin E2 receptor EP2 subtype (Homo sapiens), P43116; induction, % at 25 µM; AID 940, 2007; EP2-expressing cells, cAMP HTRF FRET, PGE2 co-stimulation; 260,000 compounds, 0.83% hits;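 active means compounds whose cAMP rise, as percent of the full-agonist control response, exceeds 60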;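 further: rat C6 glioma line stably carrying human EP2 under a CMV promoter; the protocol text gives 20 µM as final concentration; 100% = response of wells given 1 µM PGE2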
# CHT inh – inhibitors of human choline transporter CHT | High affinity choline transporter 1 (Homo sapiens), Q9GZV3 | CHT-expressing cells, membrane potential dye, choline response; hits give low values | B-score at 10 µM | 310,000 compounds, 0.86% hits;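 active means B-score over 3 SD under the library average, and starting fluorescence ratio not unusually high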;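 further: choline stimulus applied at its EC90 after an EC20 pre-addition; B-score computed on integrated fluorescence ratio after choline addition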
# Target sequence (Q9GZV3 whole entry, looked up): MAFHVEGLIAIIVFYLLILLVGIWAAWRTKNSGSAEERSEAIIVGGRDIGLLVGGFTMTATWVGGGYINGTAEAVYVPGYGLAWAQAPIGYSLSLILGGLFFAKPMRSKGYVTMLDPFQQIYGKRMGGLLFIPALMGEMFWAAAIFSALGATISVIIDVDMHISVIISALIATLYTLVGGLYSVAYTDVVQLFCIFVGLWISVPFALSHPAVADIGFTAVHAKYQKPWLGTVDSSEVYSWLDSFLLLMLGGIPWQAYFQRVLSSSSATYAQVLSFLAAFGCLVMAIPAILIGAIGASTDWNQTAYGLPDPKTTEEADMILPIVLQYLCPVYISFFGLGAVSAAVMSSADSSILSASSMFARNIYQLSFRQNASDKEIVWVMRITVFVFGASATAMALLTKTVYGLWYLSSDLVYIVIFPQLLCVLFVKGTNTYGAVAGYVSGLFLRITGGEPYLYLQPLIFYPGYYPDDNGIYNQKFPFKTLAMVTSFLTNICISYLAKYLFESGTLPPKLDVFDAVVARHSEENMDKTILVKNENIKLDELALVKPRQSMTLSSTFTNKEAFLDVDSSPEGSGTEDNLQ
# CHT PAM – CHT positive allosteric modulators, primary screen, cell-based, membrane potential dye, choline EC20; High affinity choline transporter 1 (Homo sapiens), Q9GZV3; CHT-expressing cells; hits give high values; LV-AA mutant CHT in HEK293 cells; B-score at 10 µM; 310,000 compounds, 0.49% hits;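 active means initial fluorescence not abnormally high and integrated response B-score, plate-corrected, over 3 SD above library mean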
# CHT act confirm – CHT activators, confirmation, cell-based, membrane potential dye, duplicate. AID 504833, 2011. 2,500 compounds, 91% hits. CHT-expressing cells, membrane potential dye fluorescence (FDSS); % of choline EC20–EC90 response window; HEK293 expressing CHT LV-AA mutant; choline added at its EC20. activation, % at 10 µM. shares compounds with CHT PAM;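 active means primary screen active, with duplicate mean activation above negative control mean plus 3 SD, cut at about 11% in these data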
# HEK293 MP dye – membrane potential response in parental HEK293 cells, counter-screen for CHT activator project, cell-based, membrane potential dye; shares compounds with CHT PAM; membrane potential dye fluorescence (FDSS); measured after EC20 choline addition; ratio readout change at 10 µM, hits read low; 2,500 compounds, 62% hits;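 active means duplicate-averaged ratio beyond 3 SD from buffer wells, up or down, though filed actives are nearly all decreases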
# Starred values were filed as active, the others as inactive; i = inactive; nt = no result given. A selection: hits, their analogues and other compounds. The true share with any hit is near 2%.
SMILES,PGE2 EP2 inh,EP2 mod,CHT inh,CHT PAM,CHT act confirm,HEK293 MP dye
COc1ccc(C2=Nn3c([n+](C)c4ccccc43)SC2)cc1,4.7,-46.5,i,10.9*,56.8*,-47.8*
COc1ccc([C@H]2/C=C\CN(C(=O)CC(C)(C)C)[C@@H](C)C(=O)N2Cc2ccc(F)cc2)cc1,26.3,nt,i,9.03*,24.7*,i
COc1ccc(C[C@H]2CN3C(=NC[C@@H]3Cc3ccccc3)N2CCNC(=O)CCC2CCCCC2)cc1,5.6,-27.4,i,9.56*,20.4*,i
CS(=O)(=O)N1CCN(c2ccc(NC(=O)c3ccc(Cl)c(Cl)c3)cc2)CC1,13.2,8.4,nt,nt,nt,nt
Cc1cc(Cl)ccc1OCC(=O)Nc1ccccc1CO,24.8,-8.0,i,i,nt,nt
Cc1nc2sc3c(c2c(=N)n1N)CC(C)(C)OC3,8.7,15.8,i,8.41*,63.2*,-46.7*
Cc1ccc(-c2cc[n+](Cc3ccccc3)cc2)cc1,8.8,-20.1,i,6.68*,57.6*,-42.1*
Cn1c(=O)c(=O)n(C)c2cc(N3CCCC3)c(NS(=O)(=O)c3ccc(Cl)cc3)cc21,nt,nt,i,6.62*,55.3*,-55*
CC(C)c1c(O)nc(SCC(=O)Nc2ccc(F)cc2)[nH]c1=O,17.0,-8.4,nt,nt,nt,nt
COc1ccccc1CN1CCC(CNS(=O)(=O)c2cc(-c3cc(C)no3)ccc2OC)CC1,nt,nt,i,i,nt,nt
Cc1cc(N=Nc2c(O)c3ccccc3[nH]c2=O)ccc1N=Nc1ccc(C(=O)N(C)C)cc1,4.3,2.1,nt,nt,nt,nt
COc1cccc(CNC(=O)CCC2CCCN(c3cc(C)nc(N)n3)C2)c1 (stereo unspecified),7.5,-31.6,i,i,nt,nt
CCOC(=O)c1c[nH]c2c(Cl)ccc(Cl)c2c1=O,19.7,12.1,i,7.16*,69.2*,-64.1*
COc1cc(CC(=O)N2CCC(C(=O)c3cccnc3)CC2)cc(OC)c1OC,8.0,-6.7,nt,nt,nt,nt
COc1ccccc1N1CCN(Cc2nc(-c3ccc(F)cc3)oc2C)CC1,1.6,-16.1,i,i,nt,nt
COc1cc(NC(=O)CN2CCN(c3ccccn3)CC2)cc(OC)c1OC,nt,nt,i,i,nt,nt
Cc1c(C)c2ccc(OCc3ccc(C(=O)O)o3)c(C)c2oc1=O,10.6,33.5,i,7.83*,30.5*,-40*
CCOC(=O)c1c[nH]c2c(C)cc(C)cc2c1=O,5.4,-19.7,i,8.13*,62.9*,-37.1*
Cc1cc(=O)n2c3ccccc3n(CC(O)CN3CCN(CCO)CC3)c2c1C#N (stereo unspecified),4.8,-16.1,i,i,46.1*,-33.7*
Cc1c(C(N)=O)sc2ncn(Cc3ccc(Cl)cc3)c(=O)c12,7.0,-83.8,nt,nt,nt,nt
O=C(NCc1nc(-c2ccccc2)no1)c1cc2ccccc2c(=O)s1,10.4,-70.2,nt,nt,nt,nt
COCCNS(=O)(=O)c1ccc(-n2cnnn2)c(OC)c1,9.1,0.9,nt,nt,nt,nt
CCC(C)OC(=O)C1=C(C)NC2=C(C(=O)CC(c3ccc(OC)c(OC)c3)C2)C1c1ccc(C)o1 (stereo unspecified),11.7,8.8,nt,nt,nt,nt
C(=N\Nc1ccccn1)/c1cccnc1,14.9,17.7,i,i,59.0*,-54.1*
Cc1cc2cc(C(c3nnnn3C(C)(C)C)N3CCc4ccccc4C3)c(=O)[nH]c2cc1C (stereo unspecified),5.0,-2.8,nt,nt,nt,nt
CCOC(=O)c1c(C)n(-c2ccc(OC)cc2)c2ccc(O)c(CN(C)C)c12,10.9,-12.7,i,6.53*,9.0,-25.7*
COCC(=O)N(C)c1nnc(-c2ccc([N+](=O)[O-])cc2)s1,4.8,-12.2,i,i,40.8*,-46.7*
Cc1cccc(-n2cccc2CN(CCCn2ccnc2)Cc2cccc(F)c2)n1,7.3,34.9,nt,nt,nt,nt

# Source: PubChem (several laboratories)
